# Assay results: PubChem BioAssay (EPA / NIEHS)
# Inconclusive results are not listed. The source made the active and inactive calls. Rule for the calls, unless noted: active = hit-call score of the fitted dose curve at least 0.9, where 1 is the maximum; inactive = score below 0.9.
# Experiments:
# [1] = system: Brachyury (BRA) Protein Expression, Deisenroth Lab, TBXT (gene 6862); assay: CCTE_Deisenroth_DEVTOX-GLR_legacy_Bra: (Legacy) CCTE's DevTox GLR-Endo Assay Evaluation of Brachyury (BRA) Protein Expression, Deisenroth Lab (AID 2284329)
# In short: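 RUES2-GLR human pluripotent cells differentiated 48 h with two 24-h-interval chemical exposures (1 nM - 200 uM, 10 points); fixed, nuclear-stained, imaged. Bra+ cell percentage (intensity 5x BMAD above pluripotent control median) fitted relative to 0.2% DMSO.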
# [2] = CCTE_Deisenroth_DEVTOX-GLR_legacy_CellCount: (Legacy) Viability Assessment in CCTE's DevTox GLR-Endo Assay, Deisenroth Lab (AID 2284331); settings: actives raise or lower the signal
# In short: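 RUES2-GLR human pluripotent cells were seeded 24 h, then differentiated 48 h with two compound doses at 24 h intervals (10-point, 1 nM - 200 uM). Fixed nuclei were imaged and counted; bidirectional fitting versus 0.2% DMSO.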
# [3] = system: SRY-box transcription factor 17 (SOX17) Protein Expression, Deisenroth Lab, SOX17 (gene 64321); assay: CCTE_Deisenroth_DEVTOX-GLR_legacy_Sox17: (Legacy) CCTE's DevTox GLR-Endo Assay Evaluation of SRY-box transcription factor 17 (SOX17) Protein Expression, Deisenroth Lab (AID 2284341); settings: actives raise or lower the signal
# In short: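 Percent SOX17-positive cells, scored by high-content imaging as mean intensity exceeding pluripotent-control median by 5x BMAD, divided by cell count. Human RUES2-GLR endoderm differentiation, 48 h, two exposures 24 h apart, 1 nM–200 uM; DMSO-referenced bidirectional fitting.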
# [4] = system: SRY-box transcription factor 2 (SOX2) Protein Expression, Deisenroth Lab, SOX2 (gene 6657); assay: CCTE_Deisenroth_DEVTOX-GLR_legacy_Sox2: (Legacy) CCTE's DevTox GLR-Endo Assay Evaluation of SRY-box transcription factor 2 (SOX2) Protein Expression, Deisenroth Lab (AID 2284346)
# In short: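 RUES2-GLR human pluripotent cells seeded 24 h, then differentiated 48 h in defined media with two chemical doses 24 h apart (10-point, 1 nM–200 uM). Fixed, nuclear-stained, imaged; % Sox2+ cells (>5x BMAD over endoderm control median), DMSO-subtracted, fitted upward.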
# [5] = system: SRY-box transcription factor 2 (SOX2) Protein Expression, Deisenroth Lab, SOX2 (gene 6657); assay: CCTE_Deisenroth_DEVTOX-GLR_Endo_SOX2: CCTE's DevTox GLR-Endo Assay Evaluation of SRY-box transcription factor 2 (SOX2) Protein Expression, Deisenroth Lab (AID 2284412; active = hit-call score of the fitted dose curve at least 0.9, where 1 is the maximum)
# In short: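 RUES2-GLR human pluripotent cells were seeded 24 h, then differentiated 48 h with two chemical exposures 24 h apart. Cells were fixed, nuclei stained and imaged by high-content microscopy. Endpoint is %SOX2+ cells over cell count, minus 0.2% DMSO control; 10-point series 1 nM–200 uM.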
# [6] = system: SRY-box transcription factor 17 (SOX17) Protein Expression, Deisenroth Lab, SOX17 (gene 64321); assay: CCTE_Deisenroth_DEVTOX-GLR_Endo_SOX17: CCTE's DevTox GLR-Endo Assay Evaluation of SRY-box transcription factor 17 (SOX17) Protein Expression, Deisenroth Lab (AID 2284413)
# In short: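 Endpoint: % change in SOX17+ fraction (SOX17+ cells / cell count) vs 0.2% DMSO solvent control. RUES2-GLR reporter cells, 48 h endoderm differentiation, two doses at 24 h intervals, high-content fluorescence imaging, 5 fields/well.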
# [7] = system: Brachyury (BRA) Protein Expression, TBXT (gene 6862); assay: CCTE_Deisenroth_DEVTOX-GLR_Endo_BRA: CCTE's DevTox GLR-Endo Assay Evaluation of Brachyury (BRA) Protein Expression, Deisenroth Lab (AID 2284417)
# In short: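 Endpoint is the fraction of BRA reporter-positive cells over total nuclei, corrected by subtracting the 0.2% DMSO value. Chemicals (1 nM - 200 uM, 10 points) were dosed twice during 48 h differentiation of RUES2-GLR cells, read by imaging.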
# [8] = CCTE_Deisenroth_DEVTOX-GLR_Endo_CellCount: Viability Assessment in CCTE's DevTox GLR-Endo Assay, Deisenroth Lab (AID 2284420)
# In short: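 RUES2-GLR pluripotent cells seeded 24 h, then differentiated 48 h in defined media with two chemical exposures 24 h apart. Nuclei counted by high-content imaging; 10-point 1 nM–200 uM series; percent change versus 0.2% DMSO.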
# [9] = system: SRY-box transcription factor 17 (SOX17) Protein Expression, Deisenroth Lab, SOX17 (gene 64321); assay: CCTE_Deisenroth_DEVTOX-GLR_Pluri_SOX17: CCTE's DevTox GLR-Pluri Assay Evaluation of SRY-box transcription factor 17 (SOX17) Protein Expression, Deisenroth Lab (AID 2284427; active = hit-call score of the fitted dose curve at least 0.9, where 1 is the maximum)
# In short: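 RUES2-GLR pluripotent cells were induced toward endoderm over 48 h and received two compound doses 24 h apart, in a 10-point series from 1 nM to 200 uM. The percentage of SOX17+ cells among total cells was measured by high-content imaging and reported minus the 0.2% DMSO control.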
# [10] = system: SRY-box transcription factor 2 (SOX2) Protein Expression, Deisenroth Lab, SOX2 (gene 6657); assay: CCTE_Deisenroth_DEVTOX-GLR_Pluri_SOX2: CCTE's DevTox GLR-Pluri Assay Evaluation of SRY-box transcription factor 2 (SOX2) Protein Expression, Deisenroth Lab (AID 2284428)
# In short: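 RUES2-GLR human pluripotent cells, two exposures 24 h apart over 48 h differentiation; 10-point series 1 nM - 200 uM. High-content imaging gives SOX2+ cells divided by cell count, reported as percent change versus 0.2% DMSO.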
# [11] = system: Brachyury (BRA) Protein Expression, Deisenroth Lab, TBXT (gene 6862); assay: CCTE_Deisenroth_DEVTOX-GLR_Pluri_BRA: CCTE's DevTox GLR-Pluri Assay Evaluation of Brachyury (BRA) Protein Expression, Deisenroth Lab (AID 2284429; active = hit-call score of the fitted dose curve at least 0.9, where 1 is the maximum)
# In short: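 Human pluripotent RUES2-GLR cells, seeded 24 h, were differentiated 48 h in defined media with two chemical doses at 24-h intervals (10-point, 1 nM - 200 uM). Readout: percent BRA+ cells by fluorescent reporter imaging, minus 0.2% DMSO control.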
# [12] = CCTE_Deisenroth_DEVTOX-GLR_Pluri_CellCount: Viability Assessment in CCTE's DevTox GLR-Pluri Assay Evaluation of Total Cell Counts, Deisenroth Lab (AID 2284430)
# In short: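 RUES2-GLR human pluripotent cells, seeded 24 h, then differentiated 48 h with two chemical exposures 24 h apart; 10-point series 1 nM - 200 uM. Fixed, nuclear-stained, imaged (5 fields/well); nuclei count as % change vs 0.2% DMSO.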
SMILES,outcome [1],outcome [2],outcome [3],outcome [4],AC50 [1],AC50 [2],AC50 [4],AC50 [5],AC50 [6],AC50 [7],AC50 [8],AC50 [9],AC50 [10],AC50 [11],AC50 [12]
NC(=O)c1ccc(-c2nc(-c3ccc4c(c3)OCO4)c(-c3ccccn3)[nH]2)cc1,inactive,inactive,inactive,inactive,,,,,,,,,,,
COc1ccc2[nH]c([S@@](=O)Cc3ncc(C)c(OC)c3C)nc2c1,,,,,67.9 µM (active),48.1 µM (active),56.1 µM (active),83.8 µM (active),33.8 µM (active),70.6 µM (active),47.9 µM (active),54 µM (active),66.6 µM (active),46.4 µM (active),31.3 µM (active)
